Most compounds without a hit are left out; they make up all but 5.7% or so of the library.
KB-V1 MDR tox = KB-V1 MDR subline cytotoxicity | KB-V1 MDR cells viability, CellTiter-Glo, 72 h | Potency, µM (titrated, usually from 46.1 µM), usual class: cytotoxic | actives 3.4% (n = 400,000); further: potency means the concentration at half of the fitted maximal effect; nearly all actives have a fitted effect of over 60% in size
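Drug-selected KB-V1 cells, grown in DMEM lacking phenol red with 10% FBS, receive compound titrations; after three days at 37 degrees C, surviving cell ATP is quantified by CellTiter-Glo luminescence and responses normalized and curve-fitted.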
Giardia killer = Giardia lamblia killing. activity change, % at 7.66 µM, hits read low. Giardia lamblia trophozoite viability. actives 0.15% (n = 340,000). AID 540267; in the data active means activity change below about -80%; inconclusive means between about -30% and that limit;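 further: parasites exposed to compound for two days anaerobically before the ATP read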
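Luminescence from cellular ATP indicates surviving trophozoites (100 cells/well) following 48 hrs anaerobic compound treatment at 37 deg C; signal develops 15-30 min at room temperature.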
PI4K2A inh = PI4K2A (human) kinase inhibition; activity change, negative = inhibition, % at 76.9 µM; purified PI4K2A, ADP-Glo luminescence, 1 h; hits give low values; Q9BTU6; actives 0.13% (n = 420,000); AID 1346378; in the data active means activity change below about -50%; inconclusive means mostly about -30% to -49%;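 further: -100% = wells without enzyme as full effect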
Target sequence (Q9BTU6 whole entry, looked up): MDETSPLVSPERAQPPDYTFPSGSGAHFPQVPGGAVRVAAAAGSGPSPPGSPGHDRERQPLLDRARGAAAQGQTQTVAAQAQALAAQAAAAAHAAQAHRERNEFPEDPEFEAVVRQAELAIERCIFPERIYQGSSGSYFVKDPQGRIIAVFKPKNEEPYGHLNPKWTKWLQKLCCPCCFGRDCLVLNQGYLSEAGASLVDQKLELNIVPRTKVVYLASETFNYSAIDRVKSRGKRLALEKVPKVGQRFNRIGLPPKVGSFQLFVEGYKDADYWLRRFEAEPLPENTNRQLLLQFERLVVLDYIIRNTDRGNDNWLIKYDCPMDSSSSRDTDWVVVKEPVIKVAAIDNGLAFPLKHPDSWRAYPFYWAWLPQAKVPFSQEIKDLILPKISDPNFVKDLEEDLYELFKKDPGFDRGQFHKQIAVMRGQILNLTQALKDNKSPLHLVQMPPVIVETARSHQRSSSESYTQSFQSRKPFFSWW
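PI4K2A activity was measured by ADP-Glo luminescence: enzyme (4 ug/mL stock) and phosphatidylinositol (1.2 mM stock) in Tris pH 7.5/MgCl2/EGTA/Triton X-100 buffer were reacted with ATP (300 microM stock) for one hour at ambient temperature.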
KB-3-1 cytotox = KB-3-1 parental cell cytotoxicity | KB-3-1 viability, CellTiter-Glo ATP luminescence, 72 h | Potency, µM (titrated, usually from 46.1 µM), hits mostly cytotoxic | actives 1.4% (n = 400,000); further: potency means the concentration at half of the fitted maximal effect; nearly all actives have a fitted effect of over 60% in size
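KB-3-1 parental drug-naive adenocarcinoma cells in DMEM/10% FBS, incubated 72 h at 37 C with pin-transferred compounds across a concentration series. Viability by CellTiter-Glo luminescence; concentration-response curves fitted after normalization.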
Nrf2 inh = blocks Nrf2 signaling | A549 ARE-Fluc reporter, luciferase luminescence, 18-24 h | Potency, µM (highest dose often 46 µM), for the others: at the highest dose activity change, negative = inhibition, actives largely listed as inhibitors | actives 2.1% (n = 360,000) | AID 504444; further: potency means the concentration at half of the fitted maximal effect; nearly all actives have a fitted effect of over 60% in size
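Two sequential reads on A549 ARE_Fluc cells exposed to compound for 18-24 h: a CellTiter-Fluor fluorescence read for viability, then a luciferase luminescence read for Nrf2/ARE activity.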
A549 tox = counter-screen for Nrf2 inhibitors: cytotoxicity in A549 cells; A549 ARE-Fluc cells, CellTiter-Fluor viability, 18-24 h; Potency, µM (doses to about 46 µM), for inactives: at the top dose activity change, negative = cytotoxicity, usual class: inhibitors; actives 0.16% (n = 390,000); further: potency means the concentration at half of the fitted maximal effect
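A549 ARE_Fluc cells in 5% FBS OPTI-MEM were exposed to compounds in concentration-response for 18-24 h at 37 deg C. Viability was read by CellTiter-Fluor fluorescence (Ex 405/Em 525) after 30 min, before the luciferase read.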
* marks the source's active call; other numbers are inactive results; i = inactive; ? = inconclusive; / = no result given; [ ] = dose if it differs, or a comment. Unless noted, the call rests on the fitted dose curve; in most records, active means well fitted curve in the direction sought with a large enough effect; inconclusive means small, poorly fitted or top-dose-only effect, or another doubt; inactive means no such curve, though single readings can be large; an effect the other way counts as inactive or inconclusive. Unless noted, on the % scale 0 is the no-effect control and ±100 the full control effect.

SMILES	KB-V1 MDR tox	Giardia killer	PI4K2A inh	KB-3-1 cytotox	Nrf2 inh	A549 tox
CN(C)c1ccc(/C=N/N=C2/NC(=O)/C(=C/c3ccc([N+](=O)[O-])cc3)S2)cc1	?	-92.6*	4.3	?	-13.4%	-16.7%
COc1cccc(/C=N/Nc2nc3ccccc3[nH]2)c1O	?	0.9	-4.6	5.8µM*	-11.9%	7.4%
CC(C)c1ccc(Nc2ncnc3c2c(-c2ccccc2)cn3-c2ccccc2)cc1	/	/	-5.1	/	/	-1.7%
CCOC(=O)N=Nc1c(O)n(CC(=O)OC)c2ccccc12	i	-6.3	-19.9	i	25.9%	2.5%
COc1ccccc1N1CCN(Cc2ccc(-c3ccccc3[N+](=O)[O-])o2)CC1	i	-8.6	5.6	i	23.1µM*	-1.5%
Cc1cccc(-c2cccc3c4c([nH]c23)[C@@H]2C[C@H](N(C)C(=O)c3ccco3)[C@H]([C@H](C)O)CN2CC4)c1	/	/	0.6	/	/	/
CC1CC(C)CN(c2oc(-c3ccc(OCc4ccccc4Cl)cc3)nc2C#N)C1 (centres undefined)	i	19.7	/	?	-2.1%	0.2%
Cc1cc2c(s1)c1cnn(Cc3cccc(Cl)c3)c(=O)c1n2C	/	/	/	/	?	-3.6%
CN(N=O)C(=O)N[C@@H]1[C@@H](O)[C@H](O)[C@@H](CO)O[C@@H]1O	/	/	-1.3	/	/	/
CCC(Oc1ccc(F)cc1)C(=O)Nc1cc(-c2ccc(C)cc2)no1 (centres undefined)	i	/	-0.2	i	-24.0%	3.9%
CCOCCCn1c(SC(C)C(=O)NCC2CCCO2)nc2sc(C)c(C)c2c1=O (centres undefined)	i	-4.4	-5.5	i	-19.8%	-12.3%
CCn1ncc(C2=NOC(C(=O)Nc3ccc(C)cc3)C2)c1C (centres undefined)	i	11.3	2.7	i	?	-9.9%
CC(C)CN1C(=O)N2CCc3ccccc3C2CS1(=O)=O (centres undefined)	/	/	5.3	/	/	/
O=C1c2ccc(-c3nc4ccccc4o3)cc2C(=O)N1Cc1ccccc1	7.31µM*	18.7	5.7	i	1.2%	8.9%
Cn1c(NC(=O)c2ccccc2)nc(Cc2ccccc2)c1-c1ccccc1	/	/	-2.5	/	/	/
O=C(Nc1cccc([N+](=O)[O-])c1)c1cnccn1	?	-14.6	-5.4	i	10.9%	-1.5%
COc1ccccc1N1CCN(C(=O)CCNC(=O)Cn2ccc3ccccc3c2=O)CC1	i	-10.2	2.1	i	-10.4%	0.4%
CCCC[n+]1c(/C=C/c2ccc(N(C)C)cc2)sc2ccccc21	i	/	/	1.84µM*	/	/
O=C(c1ccc(N2CCN(C(=O)c3cccc(F)c3)CC2)cc1)c1cccc(F)c1	4.11µM*	35.7	-0.8	i	?	?
N#CC1=C(N)Oc2c(ccc3ccccc23)C1c1ccsc1 (centres undefined)	?	-6.4	3.4	6.51µM*	?	?
COc1ccc(NS(=O)(=O)c2cc(NC(=O)[C@@H](NC(=O)c3ccccc3)C(C)C)ccc2C)cc1	?	-14.1	-4.4	8.2µM*	?	?
CCc1ccc(-c2nc(CSCC(=O)NC3CC3)c(C)o2)cc1	i	-17.2	2.3	i	?	12.6%
COc1ccc(-c2nn3c(-c4cc(-c5ccccc5)n[nH]4)nnc3s2)cc1	?	13.1	/	?	23.1µM*	-15.8%
COc1ccccc1CNC(=O)c1ccc(-c2nc(CS(=O)c3ccc(C)cc3)c(C)o2)cc1 (centres undefined)	i	/	-0.1	i	?	2.8%
COc1ccc(C2C(C#N)=C(C)NC3=C2C(=O)CC(C)(C)C3)cc1 (centres undefined)	i	-0.3	-1.5	i	13.3%	-11.9%
SMILES	KB-V1 MDR tox	Giardia killer	PI4K2A inh	KB-3-1 cytotox	Nrf2 inh	A549 tox
S=C(Nc1ccccc1)N1CCC(Cc2ccccc2)CC1	i	-13.9	2.1	11.6µM*	16.4µM*	-16.5%
C=CCN1C(=O)S/C(=C\c2ccc3c(c2)n(C)c(=O)n3C)C1=O	18.4µM*	-5.9	-3.5	i	-4.5%	-3.2%
COCCOCC(OC)OC	/	/	-4.8	/	/	/
CC(Sc1nnc2ccccn12)C(=O)Nc1ccc(Cl)cn1 (centres undefined)	i	-5.3	-4.9	i	2.1%	-8.6%[1.84 µM]
CN(C)c1ccc(CN(C(=O)C2COc3ccccc3O2)C2CCS(=O)(=O)C2)cc1 (centres undefined)	18.4µM*	15.0	5.7	i	-8.1%	0.5%
Cc1cc(N2CCN(S(=O)(=O)c3ccc(Cl)cc3)CC2)c2ccccc2n1	18.4µM*	7.2	0.1	?	20.6µM*	-21.8%
Cc1ccc(CNC(=O)Cn2cc3c(n2)-c2c(oc(C(=O)N4CCOCC4)c2C)CC3)cc1	/	/	-2.0	/	?	3.2%
CCOC(=O)c1ccc(N2C(=O)c3n[nH]c(-c4cccs4)c3C2c2ccc(OCC)cc2)cc1 (centres undefined)	?	/	-2.7	?	?	-24.1%
COc1ccc(/C=N/NC(=O)c2cccc(COCC(F)(F)C(F)F)c2)cc1	23.1µM*	0.8	-0.3	i	13.1%	-1.1%
Cc1nn(C2CCS(=O)(=O)C2)c2nc(C3CC3)cc(C(=O)Nc3ccc(C(N)=O)cc3)c12 (centres undefined)	i	9.9	-3.4	i	-4.4%	-3.9%
Cc1ccc(C)c(NS(=O)(=O)c2cc3c(cc2Cl)NC(=O)CO3)c1	?	/	0.3	i	23.1µM*	?
C=CCN1C(C(=O)OC)CN(Cc2cn(CCC3OCCO3)nn2)CCS1(=O)=O (centres undefined)	/	/	-13.0	/	/	/
COc1ccccc1C(=O)N1CCC(c2noc(-c3ccc(S(=O)(=O)N4CCCC4)cc3)n2)CC1	/	/	3.1	/	?	-16.0%
CNC(=O)CC12CC3CC(CC(C3)C1)C2	i	-8.8	1.0	i	0.9%	-0.1%
COc1cc(OC)cc(C(=O)NCC(=O)N2CC=C(c3ccccc3)CC2)c1	7.31µM*	10.5	2.9	5.8µM*	10.8%	?

High-throughput results deposited in PubChem BioAssay by National Center for Advancing Translational Sciences (NCATS).
